Results published in PubChem BioAssay AID1578 (Sanford-Burnham Center for Chemical Genomics, 2009).
The campaign covered roughly 290,000 compounds. About 3,000 (1%) were called active. The sample holds actives, similar compounds and a random draw of the others, so the mix is not that of the screen. Cut-off read from the data, not from the text of the source: active = inhibition mostly above about 36% (no sharp cut-off); inactive = mostly below about 34%.

Assay: inhibition of NOD1-driven NF-kB reporter – cell-based, luminescence, uHTS, primary screen (AID 1578);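 note: HEK-293T reporter cells stimulated with the NOD1 agonist gamma-tri-DAP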
Conditions: NOD1-driven NF-kB luciferase reporter cells, at 4 µM, hits give high values

| SMILES | inhibition |
| --- | --- |
| C/C(=N\NC(=O)c1ccc(-c2ccccc2)cc1)c1ccco1 | -46.6% (inactive) |
| CC(=O)c1cccc(NC(=O)c2ccc(C(=O)Nc3cccc(C(C)=O)c3)nc2)c1 | -11.1% (inactive) |
| O=C(Nc1ccc(C(=O)N2CCOCC2)cc1)Nc1cccc(C(F)(F)F)c1 | 60% (active) |
| CCOCCCNC(=S)N1CCN(CC)CC1 | -22.2% (inactive) |
| O=S(=O)(c1ccc(Cl)cc1)n1cnc2ccccc21 | -31.4% (inactive) |
| COc1ccc(CCC(=O)O)cc1OC | -2.3% (inactive) |
| COc1ccccc1/C=C(/C(=O)OCC(N)=O)c1ccccc1 | 0.8% (inactive) |
| Cc1cc(N/N=C/c2cccc([N+](=O)[O-])c2)nc(-n2nc(C)cc2C)n1 | -14.5% (inactive) |
| Cc1ccc2nc(NC(=O)c3ccc(-c4nc5ccccc5s4)s3)sc2c1 | -74.1% (inactive) |
| c1ccc(OCCOCCN2CCOCC2)cc1 | 7.9% (inactive) |
| O=c1[nH]cnc2cc(-c3ccc(Br)cc3)sc12 | -63.3% (inactive) |
| Cc1cc(OCC(=O)Nc2ccncc2)ccc1Cl | 27.1% (inactive) |
| COc1cc(C(=O)OCC(=O)Nc2cc(C)on2)ccc1OCc1ccccc1Cl | -69.5% (inactive) |
| COc1ccc(C2=NN(c3ccccc3)C(c3cccs3)C2)cc1 (stereo unspecified) | 46.8% (active) |
| CC(C)c1ccc(/C=N/NC(=O)CC(=O)NCc2ccccc2)cc1 | -41.2% (inactive) |
| COc1ccc(NC(=O)CSc2[nH]c(=O)cc(C)c2C#N)cc1OC | -23.7% (inactive) |
| Cc1cc(C)c(OCCCCn2cnc3ccccc3c2=O)c(C)c1 | 12.5% (inactive) |
| COc1ccccc1Nc1nc(-c2c(C)nc3ncccn23)cs1 | 61.6% (active) |
| COc1cc2[nH]c(=O)n(C3CCCCC3)c(=O)c2cc1OC | 3.9% (inactive) |
| Cc1cc(C=C2C(=O)CCCC2=O)c(C)n1-c1ccccc1 | -19.3% (inactive) |
| COc1ccc(C(=O)c2coc3ccc(O)c(CN4CCCCC4)c23)cc1 | 9.4% (inactive) |
| C/C(=N\NC(=O)c1nn(C)cc1Br)c1ccncc1 | -3.7% (inactive) |
| O=C(Nc1cccc(S(=O)(=O)Nc2ccccc2F)c1)c1ccc2ccccc2n1 | 33.7% (inactive) |
| N#C/C(=C\c1ccc2c(c1)OCCO2)C(=O)Nc1ccc(C(=O)O)cc1 | 1.3% (inactive) |
| CCOc1cccc(-c2cc(C(=O)Nc3ccon3)c3ccccc3n2)c1 | -14% (inactive) |
| CCOC(=O)C(=Cc1ccc(-n2ccnc2)cc1)C(=O)OCC | 45.8% (active) |

| SMILES | inhibition |
| --- | --- |
| COc1ccc(S(=O)(=O)Nc2cc(Sc3ncn[nH]3)c(O)c3ccccc23)cc1 | 93.1% (active) |
| Cc1ccc(N2CN=c3s/c(=C\c4ccccn4)c(=O)n3C2)cc1 | -21.2% (inactive) |
| CCOc1cc(C(=O)Nc2ccc([N+](=O)[O-])cn2)cc(OCC)c1OCC | -21.2% (inactive) |
| COc1cc(/C=C2/SC(=S)N(CC(=O)NC(C)(C)C)C2=O)cc(OC)c1OC | 2.3% (inactive) |
| CC1=Cc2ccccc2C(C#N)N1C(=O)c1ccccc1 (stereo unspecified) | 31.4% (inactive) |
| COc1cc(/C=C(\C#N)C(=O)N2CCOCC2)ccc1OCc1ccccc1 | -23.3% (inactive) |
| c1csc(-c2csc3ncnc(NCCCN4CCOCC4)c23)c1 | 30.7% (inactive) |
| C[C@]12CC(O)C3C(CCC4=CC(=O)CC[C@@]43C)C1CCC2c1csc(-c2ccccc2)n1 (stereo partly specified) | 15.3% (inactive) |
| COC(=O)NC(NS(=O)(=O)c1ccccc1)(C(=O)OC)C(F)(F)F (stereo unspecified) | -0.4% (inactive) |
| OCCN1CCN(Cc2cc(Cl)c3cccnc3c2O)CC1 | 26.4% (inactive) |
| CCOC(=O)C1=C(C)n2c(s/c(=C/c3cccc([N+](=O)[O-])c3)c2=O)=NC1c1ccc(O)c(OC)c1 (stereo unspecified) | 95.3% (active) |
| O=C(O)c1ccccc1C(=O)Nc1cccc([N+](=O)[O-])c1 | -0.9% (inactive) |
| CC(C)N1C/C(=C/c2ccsc2)C(=O)/C(=C/c2ccsc2)C1 | 80.5% (active) |
| Cc1ccc(NC(=O)CCC(=O)OCC(=O)c2ccc(Oc3ccc([N+](=O)[O-])cc3)cc2)cc1C | -7% (inactive) |
| Cc1nn(-c2ccccc2)c2c1C(c1ccc(O)c(O)c1)N1C(=N2)C(Nc2ccccc2)=Nc2ccccc21 (stereo unspecified) | -2.4% (inactive) |
| COc1ccc(CC(=O)Nc2ccccc2NC(=O)Cc2ccc(OC)cc2)cc1 | -7.4% (inactive) |
| COc1cccc(NC(=O)C2CCN(S(C)(=O)=O)CC2)c1 | -30.4% (inactive) |
| CC(=O)c1cccc(OCC(O)CNCC2CCCCC2)c1 (stereo unspecified) | -5.6% (inactive) |
| Cc1cccc(Nc2nc(N)nc(CN3CCN(C)CC3)n2)c1 | -6.7% (inactive) |
| CS(=O)(=O)c1ccc(Cl)c(NC(=O)CCl)c1 | 43.3% (active) |
| O=C(Nc1nc(-c2ccc(Br)cc2)cs1)c1cccnc1 | -26.9% (inactive) |
| Cc1nonc1NC(=O)CSc1ccccn1 | 4% (inactive) |
| O=[N+]([O-])c1ccc(-c2cnc3ccccc3n2)cc1 | -42.9% (inactive) |
| Cc1cc(C(=O)OCC(=O)NC(C)C)c(C)o1 | -4% (inactive) |
| COCCCNC(c1ccccc1)c1ccncc1 (stereo unspecified) | -23.2% (inactive) |
| C/C(=N\NC(=O)c1ccccc1NC(=O)c1ccc(Cl)cc1)c1ccncc1 | 60.4% (active) |

| SMILES | inhibition |
| --- | --- |
| COC(=O)c1cc(C)ccc1OCc1ccc([N+](=O)[O-])cc1 | -8.7% (inactive) |
| CC1CCCN(C(=O)CCNS(=O)(=O)c2ccc3c(c2)oc(=O)n3C)C1 (stereo unspecified) | -23.9% (inactive) |
| COc1ccc(CCNC(=O)C2CCN(S(=O)(=O)c3ccc4c(c3)oc(=O)n4C)CC2)cc1OC | -10.7% (inactive) |
| COc1cccc(N2CCN(C(C)C(=O)NC34CC5CC(CC(C5)C3)C4)CC2)c1 (stereo unspecified) | -31.5% (inactive) |
| CCOC(=O)Cc1cnc(NC(=O)CSc2nc(C)c(CC)c(=O)[nH]2)s1 | -29.1% (inactive) |
| COc1ccc(/C=N/NC(=O)Nc2nonc2N)cc1 | -31.2% (inactive) |
| Cc1nc(SCCOc2ccc(F)cc2)c2ccccc2n1 | -33.3% (inactive) |
| CCCOc1ccc(N2C(=O)CC(N(CCc3ccc(OC)c(OC)c3)C(=S)Nc3ccccc3)C2=O)cc1 (stereo unspecified) | -8.1% (inactive) |
| COc1ccc(/C=C/c2nc3ccccc3n2Cc2ccccc2OC)cc1 | 5.5% (inactive) |
| Cc1ccc(C(=O)Nc2cnc3ccccc3c2)cc1 | 81.8% (active) |
| CCOC(=O)CNC(c1ccccc1)c1cc(Br)ccc1NC(=O)CCN1CCOCC1 (stereo unspecified) | 69.7% (active) |
| CN1C=CC(=C2C(=O)c3ccccc3C2=O)C=C1 | -58.3% (inactive) |
| Cc1cccc(NC(=O)c2cccc(NC(=O)c3ccccc3)c2)n1 | -35.6% (inactive) |
| COc1ccc(C(=O)C2CCN(CC(=O)Nc3ccc(OC)cc3OC)CC2)cc1 | -10.7% (inactive) |
| C=CCNC(=O)CN(c1ccc(F)c(Cl)c1)S(C)(=O)=O | -17.3% (inactive) |
| CCOCCCNC(=O)NC(=O)CN1CCN(S(=O)(=O)c2ccc3c(c2)OCCO3)CC1 | -47% (inactive) |
| C=CCNC(=S)N1CCN(c2ccc([N+](=O)[O-])cc2)CC1 | 4.7% (inactive) |
| O=c1ccnc(SCCC(F)=C(F)F)[nH]1 | -43.9% (inactive) |
| COc1cc2[nH]c(=S)nc(NCc3ccc(Cl)cc3)c2cc1OC | -8.3% (inactive) |
| C=CCO/N=C/C1C(=O)CC(C)(C)CC1=O | -25.9% (inactive) |
| O=C(C1CCN(c2ccc(N3CCOCC3)nn2)CC1)N1CCN(c2ccc(F)cc2)CC1 | -18.2% (inactive) |
| COc1ccc(CNCc2ccc3c(c2)OCO3)c(OC)c1OC | -18% (inactive) |
| CCn1c(SCC(=O)N/N=C(\C)c2ccco2)nnc1-c1ccccc1 | -25.7% (inactive) |
| O=C(NCc1cccnc1)C1CCCN(S(=O)(=O)c2cccc3nsnc23)C1 (stereo unspecified) | -7.8% (inactive) |
| O=C(CN1CCCCC1)Nc1nnc(-c2ccccc2)s1 | 2.9% (inactive) |
| Cc1ccc(C(C)NC(=S)NCc2ccc(F)cc2)c(C)c1 (stereo unspecified) | 29.2% (inactive) |

| SMILES | inhibition |
| --- | --- |
| CCOC(=O)c1sc(N(Cc2ccccc2)C(=O)CCl)nc1C | 28.7% (active) |
| Cc1oc2c(Cl)c(Cl)c(O)c(CN(C)C)c2c1C(=O)c1ccc(Cl)cc1 | 65.8% (active) |
| O=[N+]([O-])c1ccc(/C=[N+](\[O-])[C@@H]2CCCC[C@@H]2/[N+]([O-])=C/c2ccc([N+](=O)[O-])o2)o1 | -2% (inactive) |
| C=CCN(CC=C)c1cnn(-c2nc3ccccc3[nH]2)c(=O)c1Cl | 11.7% (inactive) |
| CCCNCc1cc(OC)c(OCC(=O)Nc2ccccc2)cc1Br | -23.4% (inactive) |
| CCOC(=O)/C(=C/c1ccc(OC(=O)c2ccccc2)cc1)C(C)=O | -13.5% (inactive) |
| CC1(C)CC(=O)C=C(Nc2cc(-c3ccccc3)[nH]n2)C1 | -25.9% (inactive) |
| COc1ccc(OC)c(-c2csc(NC(=O)C3=NN(c4ccccc4)C(=O)CC3)n2)c1 | -27.4% (inactive) |
| Cc1cc(-c2onc3ccc(Cl)cc23)ccc1O | 52.9% (active) |
| CN(C)S(=O)(=O)c1cccc(N=C2NN=C(c3ccccc3)CS2)c1 | 26.1% (inactive) |
| CCOC(=O)N1CCN(C(=O)c2ccc(CNS(=O)(=O)c3ccc(C)cc3)cc2)CC1 | -13.1% (inactive) |
| CCN1CCN(Cc2ccc(NC(=O)c3ccc(C)c(NC(=O)c4cccc(-c5cn[nH]c(=O)c5)c4)c3)cc2C(F)(F)F)CC1 | 72% (active) |
| Cc1ccc2[nH]c3c(=O)n(Cc4ccco4)cnc3c2c1 | 1.2% (inactive) |
| CCSc1nnc(NC(=O)c2cc(C)on2)s1 | -22.4% (inactive) |
| O=C(N/N=C(/c1ccccc1)c1ccncc1)c1ccc2c(c1)OCO2 | -26.7% (inactive) |
| COc1ccc(-c2cc(-c3ccccc3)nc(Cl)n2)cc1OC | 12% (inactive) |
| Cc1ccc(NC(=O)C(=Cc2ccc(C(=O)O)cc2)C(=O)Nc2ccc(C)cc2C)c(C)c1 | 9.9% (inactive) |
| CC(C)(C)OC(=O)NC(Cc1ccccc1)C(=O)N1CCC(C(=O)NCC(=O)Nc2ccc(F)cc2)CC1 (stereo unspecified) | -18% (inactive) |
| O=C(O)CCc1[nH]c2ccccc2c1Sc1ccccc1 | 2.8% (inactive) |
| Cc1oc(-c2ccc3c(c2)OCCO3)cc1C(=O)NCC(=O)O | -22.5% (inactive) |
| CC(=O)Oc1cc(OC(C)=O)c2c(C)cc(=O)oc2c1 | 13.6% (inactive) |
| O=CNCc1nc2ccccc2n1CCc1ccccc1 | 66% (active) |
| Cc1c(NS(=O)(=O)c2ccc3c(c2)NC(=O)CC(=O)N3)cccc1[N+](=O)[O-] | -6.1% (inactive) |
